Source: PubChem BioAssay (National Center for Advancing Translational Sciences (NCATS))
Sampled rows, rich in hits. Any-hit rate of the full collection: about 2.4%.
D2 PAM-1 – positive allosteric modulators of human D2 dopamine receptor | HEK293 T-REx D2, calcium flux, EC20 dopamine potentiation | potentiation, % at 10 µM | 0.34% of 340,000 active | AID 485347;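 active = potentiation over 3 SD above the plate norm, cut at about 30% in these data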; note: 0% is about no effect
Target sequence (P14416 whole entry, looked up): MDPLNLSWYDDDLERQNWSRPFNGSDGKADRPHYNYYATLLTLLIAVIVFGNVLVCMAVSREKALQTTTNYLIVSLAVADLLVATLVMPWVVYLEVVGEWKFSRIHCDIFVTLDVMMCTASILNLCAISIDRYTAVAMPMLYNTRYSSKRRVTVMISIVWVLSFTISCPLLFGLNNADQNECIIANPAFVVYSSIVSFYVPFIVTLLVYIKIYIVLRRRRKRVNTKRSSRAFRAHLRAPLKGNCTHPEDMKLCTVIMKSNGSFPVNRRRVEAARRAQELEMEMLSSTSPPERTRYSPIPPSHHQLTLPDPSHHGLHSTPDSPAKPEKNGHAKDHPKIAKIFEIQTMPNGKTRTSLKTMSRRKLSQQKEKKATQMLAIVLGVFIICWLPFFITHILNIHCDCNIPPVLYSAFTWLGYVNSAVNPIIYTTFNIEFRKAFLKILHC
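Tetracycline-induced Hek293 Trex D2 cells, force-coupled to calcium, loaded with no-wash calcium dye. Compound added with 180 s kinetic read for agonism, then EC20 dopamine and a further 180 s read for potentiation.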
D2 ag-1 – activates the human D2 dopamine receptor; P14416; DiscoveRx PathHunter D2 beta-arrestin, luminescence, 90 min; 100% = 57 uM dopamine signal; activation, % (test concentration not listed); 0.084% of 360,000 active; AID 624465; in the data active = activation above about 40%; inconclusive = between about 15% and that limit
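Agonist mode: compounds alone added to overnight-plated D2 PathHunter cells for 90 min at 37 C, with 57 uM final dopamine (EC100) defining full response. Beta-arrestin recruitment detected by chemiluminescent reagent, read after 1 h at ambient temperature.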
D2 antagonist – antagonizes the human D2 dopamine receptor. AID 485344. 2% of 340,000 active. HEK293 TREx D2 cells, calcium flux, dopamine EC80. inhibition, % at 10 µM. P14416; in the data active = inhibition above about 30%; inactive = below that, where a call was filed; note: 0% is about no effect
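Tetracycline-induced HEK293 TREx cells expressing D2 receptor forced-coupled to calcium signalling, loaded with no-wash calcium dye. Compounds added and calcium flux read 180 s, then dopamine added at EC80 and read a further 180 s.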
D2 PAM-2 – human D2 receptor positive allosteric modulation; P14416; potentiation, % (concentration not given with the values); 0.23% of 360,000 active; AID 624464; DiscoveRx D2 beta-arrestin cells, luminescence, 90 min; 100% = 57 uM dopamine signal; in the data active = potentiation above about 50%; inconclusive = mostly about 30% to 49%
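PathHunter beta-arrestin assay in DiscoveRx D2 cells. Compounds were added with an EC20 of dopamine (50 nM final) for 90 min at 37 deg C. Luminescence was read 1 h after detection reagent, with 57 uM dopamine as the EC100 control.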
D2 ag-2 – agonists of human D2 dopamine receptor; P14416; 0.53% of 340,000 active; AID 485358; HEK293 T-REx D2 cells, calcium flux agonist mode; activation, % at 2 µM;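 active = activation over 3 SD above normal in the single-dose calcium agonist read, cut at about 30% in these data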; note: 0% is about no effect
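Agonism scored from kinetic calcium signal (1 read/sec, 180 s) following compound pin transfer, after a 10 s baseline. Cells: HEK293 Trex line expressing inducible D2 receptor coupled to calcium, dye-loaded after overnight culture at 30 C.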
* hit, by the source's call; u = inconclusive; x = no result shown.

SMILES | D2 PAM-1 | D2 ag-1 | D2 antagonist | D2 PAM-2 | D2 ag-2
C=C1C(=O)C=C2CN(C(=O)c3ccccc3)[C@@](Cc3ccc(F)cc3)(C(=O)OC)[C@@H]12 | 9 | -9 | 44* | -24 | 24
CCCN1C2CCCC1CC(NC(=S)Nc1ccc(OC)cc1)C2 (configuration not stated) | -4 | -19 | -10 | -7 | 0
Cc1cc(OCCCCCN2CCCC2)ccc1Cl | -17 | -7 | 59* | -5 | 1
CCn1cc(CN2CCC(n3nccc3NC(=O)c3ccccc3OC)CC2)cn1 | -11 | -2 | 21 | -10 | -1
CC(=O)N1CCN(c2csc3ccc(F)cc3c2=O)CC1 | 25 | x | x | x | 0
Cc1cc(C=O)c(C)n1-c1ccc(Cl)c(C(=O)O)c1 | -13 | 3 | 37* | 9 | -1
CN(C)C(=O)c1cc(C(=O)Cc2ccccc2)c[nH]1 | 5 | -4 | 37* | -13 | 1
O=C1N[C@@H](Cc2ccccc2)[C@@H](c2ccco2)O1 | 14 | -1 | 32* | 2 | -1
COCCn1c(Cc2ccccc2)nnc1SCC(=O)NC1CC1 | 12 | -6 | 32* | -4 | 2
CCOC(=O)c1cc2c(=O)n3ccccc3nc2n(CCCOC)c1=NC(=O)C(C)(C)C | -8 | -4 | -6 | -9 | 32*
COc1ccc(Cl)cc1NC(=O)c1ccccc1C | 0 | -3 | 32* | -26 | -1
CCNC(=O)C1(C)CCCN(C(=O)c2cc(-c3cccs3)oc2C)C1 (configuration not stated) | x | -6 | x | -3 | x
O=C(O)c1ccc(NC(=O)C2C3CCC(O3)C2C(=O)O)cc1 (configuration not stated) | 2 | -5 | -3 | 0 | 2
O=C(Cn1c(-c2cccs2)cc2cc(Cl)ccc21)N1CCN(c2ccccc2F)CC1 | 3 | x | x | x | 0
Cc1ccc(N(CC(=O)N2CCN(c3cc(C)ccc3C)CC2)S(=O)(=O)c2c(C)nn(C)c2C)cc1 | -6 | x | x | x | -1
O=C1c2ccccc2C(=O)N1CC1c2ccccc2CCN1S(=O)(=O)c1cnc[nH]1 (configuration not stated) | -4 | 1 | 46* | 21 | 1
CC1(C)CC(N(Cc2ccco2)C(=O)Cc2ccccc2)CCO1 (configuration not stated) | -6 | 2 | -14 | -21 | 0
CCC(C)n1c(NC(=O)c2ccccc2)c(C#N)c2nc3ccccc3nc21 (configuration not stated) | -7 | -6 | -6 | -11 | 0
CCOC(=O)c1c(C)oc2nc(C)nc(N(C)Cc3ccccc3)c12 | 0 | x | x | x | 0
COc1cc(CN2CCN(C(=O)CC(C)C)CC2)cc(OC)c1OC | 2 | 1 | -1 | 3 | 0
CC(=O)Nc1ccc(NC(=O)CSCCc2ccccn2)cc1 | 34* | -1 | -10 | -12 | 0
Cc1ccc(NC(=O)CN(C)C(=O)COc2cc(F)ccc2[N+](=O)[O-])cc1 | -19 | -5 | 62* | -33 | -1
CCC(C)(C)NC(=O)C(c1cccnc1)N(C(=O)c1csnn1)c1ccccc1 (configuration not stated) | 40* | -19 | 5 | -31 | 0
CCn1c(=O)cc(SCC(=O)NCCCN2CCN(c3ccc(F)cc3)CC2)c2ccccc21 | -26 | 5 | 66* | -15 | 27
COC(=O)[C@@]1(Cc2ccccc2)[C@H]2C(=O)N(C)C(=O)[C@H]2[C@H]2CN=C(SCc3ccccc3)N21 | x | 0 | x | -11 | x
SMILES | D2 PAM-1 | D2 ag-1 | D2 antagonist | D2 PAM-2 | D2 ag-2
NC1=NC2(CCCC2)n2c(nc3ccccc32)N1 | 1 | -3 | 2 | -9 | 0
O=C1CN(O)C=C2N=c3ccccc3=C2N1c1ccc([N+](=O)[O-])cc1 | 16 | 0 | 24 | 103* | 1
CCN(CC)C(=O)N1CCN(C)CC1 | 9 | -2 | 32* | -1 | 1
N[C@H]1C(O)O[C@H](CO)[C@@H](O)[C@@H]1O (some centres not stated) | 12 | -6 | -4 | 14 | 3
COc1ccc(C(CNC(=O)c2cccc(S(=O)(=O)N3CCCC(C)C3)c2)N(C)C)cc1 (configuration not stated) | -34 | 1 | 76* | -6 | 0
O=C(CN1CCCCC1)Nc1ccc(S(=O)(=O)c2ccc(NC(=O)CN3CCCCC3)cc2)cc1 | x | 2 | x | -3 | x
O=c1oc2ccccc2cc1-c1cn2cc(Cc3ccc(Br)cc3)sc2n1 | 7 | x | x | x | 0
COc1ccc(C2NC(=O)NC(C)=C2C(=O)OCc2ccccc2)cc1 (configuration not stated) | 4 | 8 | 4 | 5 | -2
O=C(CNC1CCN(Cc2ccccc2)CC1)Nc1ccc(S(=O)(=O)N2CCCCC2)cc1 | -29 | -3 | 37* | -25 | 0
Cc1ccc(S(=O)(=O)Nc2ccc3c(c2)nc(CN2CCCC2)n3C)cc1 | -12 | -3 | 72* | -52 | 2
CCOCCCNC(=O)c1ccc2c(c1)N(CC)C(=O)c1ccccc1S2=O (configuration not stated) | -28 | -7 | 17 | -31 | 1
Cc1cc(C(=O)NC2CCCCC2)c2cc(F)ccc2n1 | -1 | 2 | 31* | 26 | 1
Nc1nonc1-c1nc2ccccc2n1CC(=O)N1CCN(c2ccc(F)cc2)CC1 | 50* | 1 | -30 | -11 | 1
COc1ccc(-c2cc3c(=O)n(CC(=O)NCCCN4CCN(Cc5ccccc5)CC4)ncn3n2)cc1 | -32 | -7 | 37* | -18 | 1
O=C(CC1N=C2c3ccccc3N=C(SCC(=O)Nc3ccc(F)cc3)N2C1=O)NCc1ccc2c(c1)OCO2 (configuration not stated) | 7 | x | x | x | 0
Cc1ccc(CN2CCN(/N=C/c3ccc(C(F)(F)F)cc3)CC2)cc1 | -3 | 1 | -26 | -15 | 0
CC(c1ccco1)N(C(=O)c1ccccc1F)c1ccccn1 (configuration not stated) | 1 | 1 | -1 | -1 | 0
O=C(CN1CCN(C(=O)c2ccco2)CC1)NCc1ccc(Cl)cc1 | 20 | 2 | 32* | 7 | 0
O=C(NNC(=S)Nc1ccccc1Cl)c1ccccc1Br | 1 | -10 | 53* | -34 | 1
COc1ccc(NC(=O)c2sc3nc[nH]c(=O)c3c2C)cc1Cl | -7 | x | x | x | -1
CCOc1ccc(C(=O)c2cn(CC(=O)Nc3cccc(OC)c3)c3cc4c(cc3c2=O)OCCO4)cc1 | -9 | x | x | x | x
O=C(CCc1ccccc1)Nc1ccnn1C1CCN(C/C=C/c2ccccc2)CC1 | 2 | -1 | -16 | -47 | 7
CCN(CC)CCn1c(NCc2cc(OC)ccc2OC)nc2ccccc21 | -34 | -6 | 14 | -41 | -2
Cc1cccc(CCN2CCC(C(=O)c3ccc(NS(C)(=O)=O)cc3)CC2)n1 | -11 | x | 7 | x | -2
Cc1cccc(N/C(=N/S(=O)(=O)c2ccccc2)c2ccccc2)n1 | 5 | 8 | 5 | -9 | 0
